# Source: publication PMC11062922 (Nature Chemical Biology, 2023)
# Like-named read-outs stand apart in the source and are kept apart here.
# Key:
# PAK4 = details: read-out: apparent Kd, n = 1
# PHKG2 = details: read-out: apparent Kd, n = 1
substance,measurement,setting,value
Lestaurtinib,potency estimated from few doses,"PAK4; compound concentrations:100 nM and 1000 nM (sheet 'Lestaurtinib' of Supplementary Table 1),run:Lestaurtinib_02766_R2,Plate:MR027",23.7 nM
same,potency estimated from few doses,"PAK4; compound concentrations:100 nM and 1000 nM (sheet 'Lestaurtinib' of Supplementary Table 1),run:Lestaurtinib_02768_R1,Plate:MR028",35.4 nM
same,potency estimated from few doses,"PAK4; compound concentrations:100 nM and 1000 nM (sheet 'Lestaurtinib' of Supplementary Table 1),run:Lestaurtinib_02768_R2,Plate:MR028",29.5 nM
same,potency estimated from few doses,"PAK4; compound concentrations:100 nM and 1000 nM (sheet 'Lestaurtinib' of Supplementary Table 1),run:Lestaurtinib_02768_R3,Plate:MR028",32.7 nM
same,potency estimated from few doses,"PAK4; compound concentrations:100 nM and 1000 nM (sheet 'Lestaurtinib' of Supplementary Table 1),run:Lestaurtinib_02795_R1,Plate:MR022",35.1 nM
same,potency estimated from few doses,"PAK4; compound concentrations:100 nM and 1000 nM (sheet 'Lestaurtinib' of Supplementary Table 1),run:Lestaurtinib_02795_R2,Plate:MR022",29.7 nM
same,potency estimated from few doses,"PAK4; compound concentrations:100 nM and 1000 nM (sheet 'Lestaurtinib' of Supplementary Table 1),run:Lestaurtinib_02795_R3,Plate:MR022",113 nM
same,potency estimated from few doses,"PAK4; compound concentrations:100 nM and 1000 nM (sheet 'Lestaurtinib' of Supplementary Table 1),run:Lestaurtinib_02802_R3,Plate:MR029",24.8 nM
same,potency estimated from few doses,"PAK4; compound concentrations:100 nM and 1000 nM (sheet 'Lestaurtinib' of Supplementary Table 1),run:Lestaurtinib_02896_R1,Plate:MR030",35.9 nM
same,potency estimated from few doses,"PAK4; compound concentrations:100 nM and 1000 nM (sheet 'Lestaurtinib' of Supplementary Table 1),run:Lestaurtinib_02896_R2,Plate:MR030",30.1 nM
same,potency estimated from few doses,"PAK4; compound concentrations:100 nM and 1000 nM (sheet 'Lestaurtinib' of Supplementary Table 1),run:Lestaurtinib_02896_R3,Plate:MR030",36.2 nM
same,potency estimated from few doses,"PAK4; compound concentrations:100 nM and 1000 nM (sheet 'Lestaurtinib' of Supplementary Table 1),run:Lestaurtinib_03172_R1,Plate:MR031",32.7 nM
same,potency estimated from few doses,"PAK4; compound concentrations:100 nM and 1000 nM (sheet 'Lestaurtinib' of Supplementary Table 1),run:Lestaurtinib_03172_R2,Plate:MR031",29.6 nM
same,potency estimated from few doses,"PAK4; compound concentrations:100 nM and 1000 nM (sheet 'Lestaurtinib' of Supplementary Table 1),run:Lestaurtinib_03172_R3,Plate:MR031",26.1 nM
same,potency estimated from few doses,"PAK4; compound concentrations:100 nM and 1000 nM (sheet 'Lestaurtinib' of Supplementary Table 1),run:Lestaurtinib_03252_R1,Plate:MR032",43.4 nM
same,potency estimated from few doses,"PAK4; compound concentrations:100 nM and 1000 nM (sheet 'Lestaurtinib' of Supplementary Table 1),run:Lestaurtinib_03252_R2,Plate:MR032",25.3 nM
same,potency estimated from few doses,"PAK4; compound concentrations:100 nM and 1000 nM (sheet 'Lestaurtinib' of Supplementary Table 1),run:Lestaurtinib_03260_R1,Plate:MR033",48.6 nM
same,potency estimated from few doses,"PAK4; compound concentrations:100 nM and 1000 nM (sheet 'Lestaurtinib' of Supplementary Table 1),run:Lestaurtinib_03260_R2,Plate:MR033",48 nM
same,potency estimated from few doses,"PHKG2; compound concentrations:100 nM and 1000 nM (sheet 'Lestaurtinib' of Supplementary Table 1),run:Lestaurtinib_02339_R1,Plate:MR001",838 nM
same,potency estimated from few doses,"PHKG2; compound concentrations:100 nM and 1000 nM (sheet 'Lestaurtinib' of Supplementary Table 1),run:Lestaurtinib_02339_R2,Plate:MR001",142 nM
same,potency estimated from few doses,"PHKG2; compound concentrations:100 nM and 1000 nM (sheet 'Lestaurtinib' of Supplementary Table 1),run:Lestaurtinib_02339_R3,Plate:MR001",275 nM
same,potency estimated from few doses,"PHKG2; compound concentrations:100 nM and 1000 nM (sheet 'Lestaurtinib' of Supplementary Table 1),run:Lestaurtinib_02364_R1,Plate:MR002",462 nM
same,potency estimated from few doses,"PHKG2; compound concentrations:100 nM and 1000 nM (sheet 'Lestaurtinib' of Supplementary Table 1),run:Lestaurtinib_02364_R2,Plate:MR002",360 nM
same,potency estimated from few doses,"PHKG2; compound concentrations:100 nM and 1000 nM (sheet 'Lestaurtinib' of Supplementary Table 1),run:Lestaurtinib_02364_R3,Plate:MR002",574 nM
same,potency estimated from few doses,"PHKG2; compound concentrations:100 nM and 1000 nM (sheet 'Lestaurtinib' of Supplementary Table 1),run:Lestaurtinib_02367_R1,Plate:MR003",323 nM
same,potency estimated from few doses,"PHKG2; compound concentrations:100 nM and 1000 nM (sheet 'Lestaurtinib' of Supplementary Table 1),run:Lestaurtinib_02367_R3,Plate:MR003",356 nM
same,potency estimated from few doses,"PHKG2; compound concentrations:100 nM and 1000 nM (sheet 'Lestaurtinib' of Supplementary Table 1),run:Lestaurtinib_02381_R1,Plate:MR004",137 nM
same,potency estimated from few doses,"PHKG2; compound concentrations:100 nM and 1000 nM (sheet 'Lestaurtinib' of Supplementary Table 1),run:Lestaurtinib_02381_R2,Plate:MR004",197 nM
same,potency estimated from few doses,"PHKG2; compound concentrations:100 nM and 1000 nM (sheet 'Lestaurtinib' of Supplementary Table 1),run:Lestaurtinib_02381_R3,Plate:MR004",144 nM
same,potency estimated from few doses,"PHKG2; compound concentrations:100 nM and 1000 nM (sheet 'Lestaurtinib' of Supplementary Table 1),run:Lestaurtinib_02422_R1,Plate:MR006",213 nM
same,potency estimated from few doses,"PHKG2; compound concentrations:100 nM and 1000 nM (sheet 'Lestaurtinib' of Supplementary Table 1),run:Lestaurtinib_02422_R2,Plate:MR006",55.3 nM
same,potency estimated from few doses,"PHKG2; compound concentrations:100 nM and 1000 nM (sheet 'Lestaurtinib' of Supplementary Table 1),run:Lestaurtinib_02437_R1,Plate:MR007",135 nM
same,potency estimated from few doses,"PHKG2; compound concentrations:100 nM and 1000 nM (sheet 'Lestaurtinib' of Supplementary Table 1),run:Lestaurtinib_02443_R1,Plate:MR009",170 nM
same,potency estimated from few doses,"PHKG2; compound concentrations:100 nM and 1000 nM (sheet 'Lestaurtinib' of Supplementary Table 1),run:Lestaurtinib_02443_R2,Plate:MR009",193 nM
same,potency estimated from few doses,"PHKG2; compound concentrations:100 nM and 1000 nM (sheet 'Lestaurtinib' of Supplementary Table 1),run:Lestaurtinib_02443_R3,Plate:MR009",99.2 nM
same,potency estimated from few doses,"PHKG2; compound concentrations:100 nM and 1000 nM (sheet 'Lestaurtinib' of Supplementary Table 1),run:Lestaurtinib_02473_R1,Plate:MR010",310 nM
same,potency estimated from few doses,"PHKG2; compound concentrations:100 nM and 1000 nM (sheet 'Lestaurtinib' of Supplementary Table 1),run:Lestaurtinib_02473_R2,Plate:MR010",228 nM
same,potency estimated from few doses,"PHKG2; compound concentrations:100 nM and 1000 nM (sheet 'Lestaurtinib' of Supplementary Table 1),run:Lestaurtinib_02473_R3,Plate:MR010",159 nM
same,potency estimated from few doses,"PHKG2; compound concentrations:100 nM and 1000 nM (sheet 'Lestaurtinib' of Supplementary Table 1),run:Lestaurtinib_02482_R1,Plate:MR011",197 nM
same,potency estimated from few doses,"PHKG2; compound concentrations:100 nM and 1000 nM (sheet 'Lestaurtinib' of Supplementary Table 1),run:Lestaurtinib_02482_R2,Plate:MR011",501 nM
same,potency estimated from few doses,"PHKG2; compound concentrations:100 nM and 1000 nM (sheet 'Lestaurtinib' of Supplementary Table 1),run:Lestaurtinib_02482_R3,Plate:MR011",248 nM
same,potency estimated from few doses,"PHKG2; compound concentrations:100 nM and 1000 nM (sheet 'Lestaurtinib' of Supplementary Table 1),run:Lestaurtinib_02496_R1,Plate:MR013",115 nM
